Test results: PMC11006913
Changes are numbered by the printed parent chain.

Legend:
Test in all cases: PBM; 200 nM protein, PBS
Settings in all cases: dsDNA, one strand shown
SIX6 [1] = target: T1, SIX6 (Homo sapiens, UniProt O95475 114-200, L167I)
T1 sequence: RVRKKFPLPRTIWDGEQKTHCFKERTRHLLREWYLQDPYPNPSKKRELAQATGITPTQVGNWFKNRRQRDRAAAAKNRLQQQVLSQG

SIX6 [2] = target: T2, SIX6 (Homo sapiens, UniProt O95475 114-200, H141N)
T2 sequence: T1 sequence with H28N, I54L

SIX6 [3] = target: T3, SIX6 (Homo sapiens, UniProt O95475 114-200, L167M)
T3 sequence: T1 sequence with I54M

SIX6 [4] = target: T4, SIX6 (Homo sapiens, UniProt O95475 114-200, L143M)
T4 sequence: T1 sequence with L30M, I54L

SIX6 [5] = target: T5, SIX6 (Homo sapiens, UniProt O95475 114-200, T165G)
T5 sequence: T1 sequence with T52G, I54L

SIX6 [6] = target: T6, SIX6 (Homo sapiens, UniProt O95475 114-200, T139Q)
T6 sequence: T1 sequence with T26Q, I54L

SIX6 [7] = target: T7, SIX6 (Homo sapiens, UniProt O95475 114-200, T165A)
T7 sequence: T1 sequence with T52A, I54L

SIX6 [8] = target: T8, SIX6 (Homo sapiens, UniProt O95475 114-200, L167V)
T8 sequence: T1 sequence with I54V

SIX6 [9] = target: T9, SIX6 (Homo sapiens, UniProt O95475 114-200)
T9 sequence: T1 sequence with I54L

SIX6 [10] = target: T10, SIX6 (Homo sapiens, UniProt O95475 114-200, T165I)
T10 sequence: T1 sequence with T52I, I54L

SIX6 [11] = target: T11, SIX6 (Homo sapiens, UniProt O95475 114-200, T165P)
T11 sequence: T1 sequence with T52P, I54L

SIX6 [12] = target: T12, SIX6 (Homo sapiens, UniProt O95475 114-200, L143I)
T12 sequence: T1 sequence with L30I, I54L

SIX6 [13] = target: T13, SIX6 (Homo sapiens, UniProt O95475 114-200, L143V)
T13 sequence: T1 sequence with L30V, I54L

| Sequence | binding signal (SIX6 [1]) | binding signal (SIX6 [2]) | binding signal (SIX6 [3]) | binding signal (SIX6 [4]) | binding signal (SIX6 [5]) | binding signal (SIX6 [6]) | binding signal (SIX6 [7]) | binding signal (SIX6 [8]) | binding signal (SIX6 [9]) | binding signal (SIX6 [10]) | binding signal (SIX6 [11]) | binding signal (SIX6 [12]) | binding signal (SIX6 [13]) |
| --- | --- | --- | --- | --- | --- | --- | --- | --- | --- | --- | --- | --- | --- |
| ATCCTAAT | 10.2 upbm affinity estimate (log intensity, higher = more binding, comparable within an allelic series) | 10.2 upbm affinity estimate (log intensity, higher = more binding, comparable within an allelic series) | 10.1 upbm affinity estimate (log intensity, higher = more binding, comparable within an allelic series) | 10.2 upbm affinity estimate (log intensity, higher = more binding, comparable within an allelic series) | 10.2 upbm affinity estimate (log intensity, higher = more binding, comparable within an allelic series) | 10.5 upbm affinity estimate (log intensity, higher = more binding, comparable within an allelic series) | 10.2 upbm affinity estimate (log intensity, higher = more binding, comparable within an allelic series) | 10.1 upbm affinity estimate (log intensity, higher = more binding, comparable within an allelic series) | 10.2 upbm affinity estimate (log intensity, higher = more binding, comparable within an allelic series) | 10.2 upbm affinity estimate (log intensity, higher = more binding, comparable within an allelic series) | – | – | – |
| GATCTTCA | 10.3 upbm affinity estimate (log intensity, higher = more binding, comparable within an allelic series) | 10.3 upbm affinity estimate (log intensity, higher = more binding, comparable within an allelic series) | – | – | 10.3 upbm affinity estimate (log intensity, higher = more binding, comparable within an allelic series) | 10.4 upbm affinity estimate (log intensity, higher = more binding, comparable within an allelic series) | – | 10.2 upbm affinity estimate (log intensity, higher = more binding, comparable within an allelic series) | 10.3 upbm affinity estimate (log intensity, higher = more binding, comparable within an allelic series) | – | 9.68 upbm affinity estimate (log intensity, higher = more binding, comparable within an allelic series) | – | – |
| AGAATATC | 10.5 upbm affinity estimate (log intensity, higher = more binding, comparable within an allelic series) | 10.3 upbm affinity estimate (log intensity, higher = more binding, comparable within an allelic series) | 10.4 upbm affinity estimate (log intensity, higher = more binding, comparable within an allelic series) | 10.5 upbm affinity estimate (log intensity, higher = more binding, comparable within an allelic series) | 10.5 upbm affinity estimate (log intensity, higher = more binding, comparable within an allelic series) | 10.5 upbm affinity estimate (log intensity, higher = more binding, comparable within an allelic series) | 10.4 upbm affinity estimate (log intensity, higher = more binding, comparable within an allelic series) | 10.3 upbm affinity estimate (log intensity, higher = more binding, comparable within an allelic series) | 10.3 upbm affinity estimate (log intensity, higher = more binding, comparable within an allelic series) | 10.3 upbm affinity estimate (log intensity, higher = more binding, comparable within an allelic series) | 9.77 upbm affinity estimate (log intensity, higher = more binding, comparable within an allelic series) | 9.98 upbm affinity estimate (log intensity, higher = more binding, comparable within an allelic series) | – |
| GGGTGTCA | 10.4 upbm affinity estimate (log intensity, higher = more binding, comparable within an allelic series) | – | 9.79 upbm affinity estimate (log intensity, higher = more binding, comparable within an allelic series) | – | 11.1 upbm affinity estimate (log intensity, higher = more binding, comparable within an allelic series) | – | 11.1 upbm affinity estimate (log intensity, higher = more binding, comparable within an allelic series) | – | – | – | 9.2 upbm affinity estimate (log intensity, higher = more binding, comparable within an allelic series) | – | – |
| ATACCTCC | 10.3 upbm affinity estimate (log intensity, higher = more binding, comparable within an allelic series) | 10.4 upbm affinity estimate (log intensity, higher = more binding, comparable within an allelic series) | – | – | 10.5 upbm affinity estimate (log intensity, higher = more binding, comparable within an allelic series) | 10.5 upbm affinity estimate (log intensity, higher = more binding, comparable within an allelic series) | – | – | 10.4 upbm affinity estimate (log intensity, higher = more binding, comparable within an allelic series) | – | 9.38 upbm affinity estimate (log intensity, higher = more binding, comparable within an allelic series) | – | 9.86 upbm affinity estimate (log intensity, higher = more binding, comparable within an allelic series) |
| GATATACA | 11.1 upbm affinity estimate (log intensity, higher = more binding, comparable within an allelic series) | – | 10.9 upbm affinity estimate (log intensity, higher = more binding, comparable within an allelic series) | – | – | – | – | – | – | 10.9 upbm affinity estimate (log intensity, higher = more binding, comparable within an allelic series) | – | 10.4 upbm affinity estimate (log intensity, higher = more binding, comparable within an allelic series) | – |
| CGGATAAA | 10.4 upbm affinity estimate (log intensity, higher = more binding, comparable within an allelic series) | 10.3 upbm affinity estimate (log intensity, higher = more binding, comparable within an allelic series) | 10.4 upbm affinity estimate (log intensity, higher = more binding, comparable within an allelic series) | 10.5 upbm affinity estimate (log intensity, higher = more binding, comparable within an allelic series) | – | – | 10.3 upbm affinity estimate (log intensity, higher = more binding, comparable within an allelic series) | 10.2 upbm affinity estimate (log intensity, higher = more binding, comparable within an allelic series) | 10.4 upbm affinity estimate (log intensity, higher = more binding, comparable within an allelic series) | 10.3 upbm affinity estimate (log intensity, higher = more binding, comparable within an allelic series) | 9.86 upbm affinity estimate (log intensity, higher = more binding, comparable within an allelic series) | 10 upbm affinity estimate (log intensity, higher = more binding, comparable within an allelic series) | – |
| ATATCAAG | 11.1 upbm affinity estimate (log intensity, higher = more binding, comparable within an allelic series) | – | – | 11 upbm affinity estimate (log intensity, higher = more binding, comparable within an allelic series) | 11.1 upbm affinity estimate (log intensity, higher = more binding, comparable within an allelic series) | – | – | 10.9 upbm affinity estimate (log intensity, higher = more binding, comparable within an allelic series) | – | 10.9 upbm affinity estimate (log intensity, higher = more binding, comparable within an allelic series) | – | – | – |
| ATACAGAT | 10.7 upbm affinity estimate (log intensity, higher = more binding, comparable within an allelic series) | 10.6 upbm affinity estimate (log intensity, higher = more binding, comparable within an allelic series) | 10.5 upbm affinity estimate (log intensity, higher = more binding, comparable within an allelic series) | 10.7 upbm affinity estimate (log intensity, higher = more binding, comparable within an allelic series) | 10.7 upbm affinity estimate (log intensity, higher = more binding, comparable within an allelic series) | 10.8 upbm affinity estimate (log intensity, higher = more binding, comparable within an allelic series) | 10.5 upbm affinity estimate (log intensity, higher = more binding, comparable within an allelic series) | 10.5 upbm affinity estimate (log intensity, higher = more binding, comparable within an allelic series) | 10.6 upbm affinity estimate (log intensity, higher = more binding, comparable within an allelic series) | 10.5 upbm affinity estimate (log intensity, higher = more binding, comparable within an allelic series) | 10 upbm affinity estimate (log intensity, higher = more binding, comparable within an allelic series) | 10.3 upbm affinity estimate (log intensity, higher = more binding, comparable within an allelic series) | – |
| TGACACCA | 10.3 upbm affinity estimate (log intensity, higher = more binding, comparable within an allelic series) | – | 9.84 upbm affinity estimate (log intensity, higher = more binding, comparable within an allelic series) | – | 11.2 upbm affinity estimate (log intensity, higher = more binding, comparable within an allelic series) | – | 11.1 upbm affinity estimate (log intensity, higher = more binding, comparable within an allelic series) | – | – | – | – | – | – |
| ACTATACG | 10 upbm affinity estimate (log intensity, higher = more binding, comparable within an allelic series) | 10 upbm affinity estimate (log intensity, higher = more binding, comparable within an allelic series) | 10.1 upbm affinity estimate (log intensity, higher = more binding, comparable within an allelic series) | – | 9.95 upbm affinity estimate (log intensity, higher = more binding, comparable within an allelic series) | – | 10 upbm affinity estimate (log intensity, higher = more binding, comparable within an allelic series) | 10 upbm affinity estimate (log intensity, higher = more binding, comparable within an allelic series) | 10.1 upbm affinity estimate (log intensity, higher = more binding, comparable within an allelic series) | 9.99 upbm affinity estimate (log intensity, higher = more binding, comparable within an allelic series) | – | – | – |
| GATCCAAA | 10.4 upbm affinity estimate (log intensity, higher = more binding, comparable within an allelic series) | 10.2 upbm affinity estimate (log intensity, higher = more binding, comparable within an allelic series) | 10 upbm affinity estimate (log intensity, higher = more binding, comparable within an allelic series) | 10.4 upbm affinity estimate (log intensity, higher = more binding, comparable within an allelic series) | 10.2 upbm affinity estimate (log intensity, higher = more binding, comparable within an allelic series) | 10.5 upbm affinity estimate (log intensity, higher = more binding, comparable within an allelic series) | 10.2 upbm affinity estimate (log intensity, higher = more binding, comparable within an allelic series) | 10.1 upbm affinity estimate (log intensity, higher = more binding, comparable within an allelic series) | 10.3 upbm affinity estimate (log intensity, higher = more binding, comparable within an allelic series) | 10.2 upbm affinity estimate (log intensity, higher = more binding, comparable within an allelic series) | 9.67 upbm affinity estimate (log intensity, higher = more binding, comparable within an allelic series) | – | – |
| ATATCACG | 11.1 upbm affinity estimate (log intensity, higher = more binding, comparable within an allelic series) | 11.1 upbm affinity estimate (log intensity, higher = more binding, comparable within an allelic series) | – | – | – | – | 11 upbm affinity estimate (log intensity, higher = more binding, comparable within an allelic series) | – | – | 10.9 upbm affinity estimate (log intensity, higher = more binding, comparable within an allelic series) | – | – | – |
| ACAATACT | 10.3 upbm affinity estimate (log intensity, higher = more binding, comparable within an allelic series) | 10.2 upbm affinity estimate (log intensity, higher = more binding, comparable within an allelic series) | 10.2 upbm affinity estimate (log intensity, higher = more binding, comparable within an allelic series) | 10.4 upbm affinity estimate (log intensity, higher = more binding, comparable within an allelic series) | 10.3 upbm affinity estimate (log intensity, higher = more binding, comparable within an allelic series) | 10.5 upbm affinity estimate (log intensity, higher = more binding, comparable within an allelic series) | 10.3 upbm affinity estimate (log intensity, higher = more binding, comparable within an allelic series) | 10.2 upbm affinity estimate (log intensity, higher = more binding, comparable within an allelic series) | 10.2 upbm affinity estimate (log intensity, higher = more binding, comparable within an allelic series) | 10.2 upbm affinity estimate (log intensity, higher = more binding, comparable within an allelic series) | – | 10.1 upbm affinity estimate (log intensity, higher = more binding, comparable within an allelic series) | – |
| AAGGTATC | 11.1 upbm affinity estimate (log intensity, higher = more binding, comparable within an allelic series) | 11 upbm affinity estimate (log intensity, higher = more binding, comparable within an allelic series) | – | – | – | – | – | – | – | – | – | – | – |
| GGATAGTA | 10.4 upbm affinity estimate (log intensity, higher = more binding, comparable within an allelic series) | 10.3 upbm affinity estimate (log intensity, higher = more binding, comparable within an allelic series) | 10.3 upbm affinity estimate (log intensity, higher = more binding, comparable within an allelic series) | – | 10.4 upbm affinity estimate (log intensity, higher = more binding, comparable within an allelic series) | 10.6 upbm affinity estimate (log intensity, higher = more binding, comparable within an allelic series) | – | 10.3 upbm affinity estimate (log intensity, higher = more binding, comparable within an allelic series) | 10.4 upbm affinity estimate (log intensity, higher = more binding, comparable within an allelic series) | 10.3 upbm affinity estimate (log intensity, higher = more binding, comparable within an allelic series) | 9.87 upbm affinity estimate (log intensity, higher = more binding, comparable within an allelic series) | 10.2 upbm affinity estimate (log intensity, higher = more binding, comparable within an allelic series) | – |
| ACGGATCC | 10.2 upbm affinity estimate (log intensity, higher = more binding, comparable within an allelic series) | 10.1 upbm affinity estimate (log intensity, higher = more binding, comparable within an allelic series) | – | – | – | 10.5 upbm affinity estimate (log intensity, higher = more binding, comparable within an allelic series) | – | 10 upbm affinity estimate (log intensity, higher = more binding, comparable within an allelic series) | 10.2 upbm affinity estimate (log intensity, higher = more binding, comparable within an allelic series) | – | 9.26 upbm affinity estimate (log intensity, higher = more binding, comparable within an allelic series) | – | 9.67 upbm affinity estimate (log intensity, higher = more binding, comparable within an allelic series) |
